An excerpt weighted towards active compounds, which were near 2.2% of everything screened.
TDP-43 yeast inh: qHTS of TDP-43 Inhibitors; Potency, µM (highest dose often 46.1 µM), usual class: activators; actives 1.8% (n = 410,000); TDP-43 expressing yeast growth rescue, BacTiter-Glo, 24 h; also: nearly all actives have a fitted effect of over 50% in size
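Galactose-induced TDP-43 yeast, OD600=0.02, compound pinned; 24 hr, 30 deg C; BacTiter-Glo luminescence for growth. Inhibitors of TDP-43 toxicity read as activators.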
Abeta yeast res: qHTS for compounds that reverse cellular toxicity of Amyloid beta (A-beta) peptide in yeast: Primary Screen; yeast expressing A-beta42, growth rescue, OD600, 48 h; response scale: 0% DMSO, 100% iron-clioquinol control; Potency, µM (highest dose often 46.1 µM), hits mostly activators; actives 0.063% (n = 410,000); also: nearly all actives have a fitted effect of over 55% in size
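Yeast growth medium received pinned compounds, then yeast cells expressing toxic A-beta were added; plates incubated at 30 C for 48 hr. Growth read as absorbance at 600 nm, normalized to DMSO and equimolar FeCl3 plus clioquinol controls.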
FUS suppressor: qHTS for Suppressors of FUS Proteinopathy: Primary screen using FUS-linked yeast assay; S. cerevisiae FUS-expressing, growth rescue, OD600, 24 h; Potency, µM (titrated, usually from 76.6 µM), actives largely listed as activators; actives 0.24% (n = 390,000); also: nearly all actives have a fitted effect of over 55% in size
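FUS-expressing yeast, raffinose-pregrown, induced in 2% galactose minimal medium at OD 0.005; compounds in a dilution series, 24hr at 30C. Growth restoration read as absorbance at 600 nm. CP55940 positive control, DMSO negative.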
Mito fusion yeast: qHTS Assay for Small Molecule Inhibitors of Mitochondrial Division or Activators of Mitochondrial Fusion; S. cerevisiae fusion-defective mutant growth rescue, CellTiterGlo 48 h; Potency, µM (series often up to 46.1 µM), most hits filed as activators; actives 0.23% (n = 320,000); AID 485298, 2010; also: nearly all actives have a fitted effect of over 45% in size
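Temperature-sensitive fusion-defective S. cerevisiae (e.g. fzo1-1, mgm1-5) were grown with compound in YPEG medium (3% ethanol, 3% glycerol) for 48 hours at 37C. Growth rescue was measured as viability by CellTiterGlo luminescence after 10 minutes at ambient.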
aSyn yeast inh: qHTS of alpha-syn Inhibitors; Yeast expressing alpha-synuclein, growth rescue, BacTiter-Glo, 24 h; Potency, µM (series often up to 46.1 µM), most hits filed as activators; actives 0.14% (n = 370,000); AID 652106, 2013; also: nearly all actives have a fitted effect of over 65% in size
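Galactose-induced alpha-syn yeast (OD600=0.02, raffinose-pregrown) + pinned cpd, 24 hr, 30 deg C; growth by BacTiter-Glo luminescence. Growth restoration scores as activation.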
A number is an active result; - = inactive; ? = inconclusive; . = no result given; [ ] = remark or other dose. Calls follow the shape of the dose curve; as a rule, active = well fitted curve in the direction sought with a large enough effect; inconclusive = small, poorly fitted or top-dose-only effect, or another doubt; inactive = no such curve, though single readings can be large; an effect the other way counts as inactive or inconclusive.

SMILES	TDP-43 yeast inh	Abeta yeast res	FUS suppressor	Mito fusion yeast	aSyn yeast inh
Cc1nc(-c2ccc(F)cc2)sc1CCNC(=O)c1ccccc1	18µM	-	-	.	.
Cn1nc(C(=O)NCc2ccc(F)cc2)c2c1-c1ccccc1S(=O)(=O)C2	-	-	?	-	-
CCN(Cc1ccccc1)c1ncnc2c1cnn2-c1ccc(F)cc1	25µM	-	-	.	.
Cc1ccc(Cl)cc1NC(=O)Cn1c(=O)c(CNc2ccccc2)cc2cc3c(cc21)OCCO3	-	-	28µM	.	-
CCOC(=O)C(=CNNc1cccc(Cl)c1)C(=O)OCC	11µM	-	-	-	-
O=C1Nc2ccccc2C(=O)C1(Cl)Cc1ccccc1 (stereo not given)	35µM	-	-	-	-
O=C1CC(c2ccccc2)=Nc2ccccc2N1Cc1ccccc1	13µM	-	-	-	-
CCSc1ccc(-c2cc(NC=O)c3ncc(-c4cccc(C(=O)N(C)C)c4)n3c2)cc1	-	-	25.1µM	.	-
FC(F)(F)c1cc(CNC2CCC23CCC(c2ccccc2)CC3)ccc1Cl (stereo not given)	.	.	-	.	.
COCCCNC(=O)C[C@@H]1C(=O)N(CCc2ccc(Cl)cc2)C2=CCCCC[C@]21C(=O)OC	.	.	-	.	.
Cc1ccc(-c2cc(-c3ccccc3)c(C#N)c(N)n2)o1	22.4µM	-	?	-	-
O=c1c2c(-c3ccc(Cl)cc3)csc2nc2n1CCC2	14.1µM	-	.	-	-
O=C1NCCc2c1[nH]c1c(Cl)ccc(Cl)c21	10µM	-	-	-	-
COc1cc2c(NC3CCN(C)CC3)nc(N3CCCN(C)CC3)nc2cc1OCCCCCN(C)C	.	.	.	.	-
Cc1ccc(-c2nnc(SCCC(=O)Nc3ccccc3)n2C)cc1	.	.	.	.	-
COc1ccc(S(=O)(=O)c2ccc(O)cc2)cc1	-	-	-	-	-
O=C(CNC(=O)c1ccc(Cl)cc1Cl)OCCOc1ccccc1	-	?	-	-	-
CC(C(=O)NC1CCCC1)N(C(=O)Cn1nnc(-c2ccc(F)cc2)n1)c1ccccc1F (stereo not given)	-	-	-	7.08µM	-
COc1ccc(OC)c(Nc2ncnc3c2cnn3-c2cccc(C)c2)c1	-	-	-	16µM	-
C=CCNC(=O)CN1C(=O)C2C3c4ccccc4C(c4ccccc43)C2C1=O (stereo not given)	-[0.397 µM]	-	-	-	-
COCCN1CC(=O)N(c2cccc(C)c2C)C(c2ccc(Cl)cc2)C1=O (stereo not given)	-	-	-	-	-
CCN1CCCCC(NC(=O)c2cc(OC)c(OC)c(OC)c2)C1=O (stereo not given)	.	.	-	.	.
OCCN(CCO)c1nc2ccccc2[nH]1	-	-	-	-	-
CN(C)c1ccc(/C=C/c2sc3ccccc3[n+]2CCCCI)cc1	.	.	.	.	-
C#CCNC(=O)C[C@@H]1C[C@@](CCC(=O)OCC)(C(=O)OCC)C2=CCCCN2C1=O	.	.	-	.	.
SMILES	TDP-43 yeast inh	Abeta yeast res	FUS suppressor	Mito fusion yeast	aSyn yeast inh
COc1ccc(CCCC(=O)NCc2ccccc2)cc1C	18µM	-	.	-	-
CSc1ccc(CCNC(=O)c2nn(C)c3c2CS(=O)(=O)c2ccccc2-3)cc1	25µM	-	-	-	-
CCCOc1ccc(N2C(=O)CC(N(Cc3ccccc3)N=O)C2=O)cc1 (stereo not given)	20µM	-	-	-	-
Cc1ccc(N(CC(=O)NC2CCCC2)C(=O)CCC(=O)Nc2ccccn2)cc1C	-	-	-	-	-
CC(=O)CC[C@H]1CC[C@]2(CCCN(Cc3nccn3C)C2)O1	.	.	-	.	.
N#Cc1ccc(-c2ccc(OCC(=O)NCCCN3CCCC3=O)cc2)cc1	13µM	-	-	-	-
NS(=O)(=O)Nc1c(Br)cc(Br)c2cccnc12	.	.	.	.	-
CCOC(=O)N1CCN(S(=O)(=O)c2ccc(C(=O)Nc3nnc(C)o3)cc2)CC1	-	-	-	-	-
